Records with an inconclusive call do not appear. The source made the active and inactive calls. Unless noted, the call rests on the fitted dose curve.
How the values were obtained:
[1] = Nuclear factor erythroid 2-related factor 2/antioxidant responsive element (Nrf2/ARE) small molecule agonists: qHTS cell viability counter screen in human keratinocytes (AID 1919968; active means well fitted curve in the direction sought with a large enough effect in the repeat runs; an effect the other way counts as inactive or inconclusive; further: nearly all actives have a fitted effect of over 55% in size)
Summary of the method: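 Viability counter-screen: KeratinoSens reporter cells, DMSO-delivered compounds, 23 h at 37 C, CellTiter-Fluor fluorescence.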

[2] = Nuclear factor erythroid 2-related factor 2/antioxidant responsive element (Nrf2/ARE) small molecule agonists: luciferase reporter gene qHTS assay in human keratinocytes (AID 1919969); further: nearly all actives have a fitted effect of over 35% in size
[3] = biological target: Gonadotropin-releasing hormone receptor (Homo sapiens) (UniProt P30968); experiment: Human gonadotropin-releasing hormone receptor (GnRHR) small molecule agonists, calcium flux assay in GnRHR-HEK293 cells (AID 1920063); further: nearly all actives have a fitted effect of over 35% in size
Summary of the method: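 Tox21-format agonist screen using human GnRHR-expressing HEK293 cells and a fluorescent calcium dye; kinetic 3-min fluorescence reading after compound addition, 15-point concentration series run in triplicate.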

[4] = biological target: KiSS-1 receptor (Homo sapiens) (UniProt Q969F8); experiment: Human kisspeptin (KISS1R) small molecule agonists, calcium flux assay in KISS1R-HEK293 cells (AID 1920064; active means well fitted curve in the direction sought with a large enough effect in the repeat runs; an effect the other way counts as inactive or inconclusive)
Summary of the method: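 Intracellular calcium mobilization in KISS1R-HEK293 cells was recorded by fluorescence (Ex/Em 480/540) for 3 min following compound addition to cells pre-loaded 1 h with calcium dye.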

[5] = G protein-coupled receptor (GPCR) small molecule agonists, calcium flux assay: HEK293 wild type cell line counter screen (AID 1920065)
Summary of the method: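 In this agonist-mode screen, ATP is the positive control and DMSO the vehicle. Cells grow 18 h before a 1 h dye incubation at 37 C; signal is taken at Ex/Em 480/540 over 3 min.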

[6] = p53 small molecule agonists, cell-based qHTS assay with human liver microsomes (AID 1963577);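 further: p53 response element beta-lactamase reporter cells with liver microsomes plus NADPH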
Summary of the method: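 16 h, 37 C exposure of p53RE-bla cells to compounds with human liver microsomes and NADPH (0.5 mg/mL final each); detection via LiveBLAzer mixture, 2 h dark at room temperature.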

[7] = p53 small molecule agonists, cell-based qHTS assay with rat liver microsomes (AID 1963578)
Summary of the method: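 With rat liver microsomes and NADPH present (0.5 mg/mL final each), p53RE-bla cells are treated with compound for 16 h at 37 C. LiveBLAzer detection mixture is then applied for 2 h at room temperature in the dark.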

[8] = p53 small molecule agonists, cell-based qHTS assay with human liver microsomes: qHTS cell viability counter screen (AID 1963579); further: nearly all actives have a fitted effect of over 45% in size
Summary of the method: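 In this multiplexed counter screen, the reporter plates were subsequently treated with CellTiter-Glo so that cell viability, reflected by luminescence, could be recorded for p53RE-bla cells dosed 16 h with compounds under microsomal activation (HLM and NADPH).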

[9] = p53 small molecule agonists, cell-based qHTS assay with rat liver microsomes: qHTS cell viability counter screen (AID 1963580); further: nearly all actives have a fitted effect of over 45% in size
Summary of the method: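 p53RE-bla HCT-116 cells were exposed 16 h at 37 C to compounds with rat liver microsomes (0.5 mg/mL) and NADPH (0.5 mg/mL). Viability was measured in the same wells as ATP content by CellTiter-Glo luminescence.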

[10] = p53 small molecule agonists, cell-based qHTS assay: qHTS cell viability counter screen (AID 1963581); further: nearly all actives have a fitted effect of over 45% in size
Summary of the method: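 Compounds are pinned onto HCT-116 p53RE-bla cells and left 16 h at 37 C. Following the reporter FRET read, ATP is quantified by CellTiter-Glo luminescence after 30 min at room temperature.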

[11] = p53 small molecule agonists, cell-based qHTS assay (AID 1963582; active means well fitted activation curve with a large enough effect in the signal ratio in the repeat runs, not every such curve was filed as active; the % refers to the signal ratio)
Summary of the method: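 Agonist activity was scored from beta-lactamase FRET fluorescence in p53RE-bla cells treated 16 h at 37 C with compounds in DMSO, substrate incubation being 2 h at room temperature.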

[12] = biological target: 5-hydroxytryptamine receptor 2A (Homo sapiens) (UniProt P28223); experiment: 5-hydroxytryptamine receptor 2A (HTR2A) small molecule antagonists, cell-based qHTS assay (AID 1963586); further: nearly all actives have a fitted effect of over 45% in size
Summary of the method: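 Antagonist-mode intracellular calcium assay: DOI (4 nM) added after 5 min compound pre-incubation at room temperature to dye-loaded HTR2A-CHO cells. Fluorescence followed for 3 min, sampled every second.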

[13] = biological target: 5-hydroxytryptamine receptor 2A (Homo sapiens) (UniProt P28223); experiment: 5-hydroxytryptamine receptor 2A (HTR2A) small molecule agonists, cell-based qHTS assay (AID 1963587); further: nearly all actives have a fitted effect of over 30% in size
Summary of the method: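 CHO cells stably expressing human HTR2A, plated 18 h, loaded with calcium dye 1 h at 37 C. Agonist mode: compounds added and intracellular calcium fluorescence recorded kinetically for 2 min at 1 sec intervals.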

[14] = biological target: Muscarinic acetylcholine receptor M1 (Homo sapiens) (UniProt P11229); experiment: Cholinergic receptor muscarinic 1 (CHRM1) small molecule agonists, cell-based qHTS assay (AID 1963589); further: nearly all actives have a fitted effect of over 35% in size
Summary of the method: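 Stable CHRM1-CHO cells (human receptor) were incubated 18 h, dye-loaded for 1 h at 37 C and exposed to test compounds for agonist activity, with calcium-dependent fluorescence followed kinetically.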

[15] = cAMP Responsive Elements (CRE) small molecule antagonists, cell-based qHTS assay (AID 1963591; active means well fitted inhibition curve with a large enough effect in the signal ratio in the repeat runs, not every such curve was filed as active; the % refers to the signal ratio)
Summary of the method: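 qHTS in CRE-bla HEK 293T cells: compound in DMSO, then 0.25 uM NKH477 (final), 3 h at 37 °C/5% CO2; beta-lactamase FRET read-out after 2 h substrate incubation.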

[16] = biological target: Beta-2 adrenergic receptor (Homo sapiens) (UniProt P07550); experiment: Adrenergic beta2 receptor (ADRB2) small molecule antagonists, cell-based qHTS assay (AID 1963592); further: series mostly up to about 92 µM; nearly all actives have a fitted effect of over 50% in size
Summary of the method: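 Cells (CHO, stable ADRB2 overexpression) incubated 18-20hr at 37C; compounds added from DMSO; agonist mix (1nM isoproterenol, 100uM IBMX, 25uM Ro-20-1724) added; 0.5hr RT; d2-cAMP and anti-cAMP-cryptate added; 1hr RT; 665/615 nm read.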

[17] = biological target: Beta-2 adrenergic receptor (Homo sapiens) (UniProt P07550); experiment: Adrenergic beta2 receptor (ADRB2) small molecule agonists, cell-based qHTS assay (AID 1963593);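 further: CHO cells stably overexpressing human ADRB2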
Summary of the method: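 CHO cells stably over-expressing ADRB2 were plated overnight at 37C, then dosed with compounds plus a stimulation mix containing 100uM IBMX and 25uM Ro-20-1724 for 0.5hr at room temperature. cAMP was measured by HTRF competition, 1hr.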

[18] = biological target: D(2) dopamine receptor (Homo sapiens) (UniProt P14416); experiment: Dopamine D2 receptor (DRD2) small molecule agonists, cell-based qHTS assay (AID 1963594); further: nearly all actives have a fitted effect of over 35% in size
Summary of the method: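 HEK293 cells stably expressing human DRD2, pre-treated with PDE inhibitor Ro20-1724 (0.1 mM final) and compound 10 min at room temperature, then stimulated with NKH477 (200nM […]) for 30 min. cAMP read by HTRF (665/620 nm).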

[19] = biological target: D(2) dopamine receptor (Homo sapiens) (UniProt P14416); experiment: Dopamine D2 receptor (DRD2) small molecule antagonists, cell-based qHTS assay (AID 1963595; active means well fitted inhibition curve with a large enough effect in the signal ratio in the repeat runs, with a control signal flat; the % refers to the signal ratio)
Summary of the method: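 In this cell-based antagonist screen, compounds act for 10 min at room temperature before a 30 min challenge with 12 nM quinpirole and 200 nM NKH477. cAMP is quantified by HTRF competition in DRD2-HEK293 cells containing 0.1 mM Ro20-1724.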

[20] = biological target: Muscarinic acetylcholine receptor M1 (Homo sapiens) (UniProt P11229); experiment: Cholinergic receptor muscarinic 1 (CHRM1) small molecule antagonists, cell-based qHTS assay (AID 1963588); further: nearly all actives have a fitted effect of over 40% in size
Summary of the method: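 CHRM1-CHO calcium-flux assay, antagonist mode. Cells were seeded 18 h, dye-loaded 1 h at 37 C and given compound for 5 min at RT, then acetylcholine was added at 50nM. FDSS fluorescence was read 3 min; 15 concentrations, three runs.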

Measured: Potency

Sequence of Muscarinic acetylcholine receptor M1 (Homo sapiens) (P11229 whole entry, looked up): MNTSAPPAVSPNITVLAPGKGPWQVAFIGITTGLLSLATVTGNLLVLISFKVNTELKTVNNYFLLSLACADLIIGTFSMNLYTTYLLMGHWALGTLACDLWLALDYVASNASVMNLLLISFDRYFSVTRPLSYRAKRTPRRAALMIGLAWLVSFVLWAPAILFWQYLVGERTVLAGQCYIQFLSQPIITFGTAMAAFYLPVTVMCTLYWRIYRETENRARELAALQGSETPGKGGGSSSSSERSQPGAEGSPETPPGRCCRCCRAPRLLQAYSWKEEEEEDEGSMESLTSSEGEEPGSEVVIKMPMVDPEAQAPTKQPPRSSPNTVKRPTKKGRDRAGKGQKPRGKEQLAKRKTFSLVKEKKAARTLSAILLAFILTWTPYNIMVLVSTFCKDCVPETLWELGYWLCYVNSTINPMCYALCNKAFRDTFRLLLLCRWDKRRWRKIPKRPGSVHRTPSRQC
Sequence of Beta-2 adrenergic receptor (Homo sapiens) (P07550 whole entry, looked up): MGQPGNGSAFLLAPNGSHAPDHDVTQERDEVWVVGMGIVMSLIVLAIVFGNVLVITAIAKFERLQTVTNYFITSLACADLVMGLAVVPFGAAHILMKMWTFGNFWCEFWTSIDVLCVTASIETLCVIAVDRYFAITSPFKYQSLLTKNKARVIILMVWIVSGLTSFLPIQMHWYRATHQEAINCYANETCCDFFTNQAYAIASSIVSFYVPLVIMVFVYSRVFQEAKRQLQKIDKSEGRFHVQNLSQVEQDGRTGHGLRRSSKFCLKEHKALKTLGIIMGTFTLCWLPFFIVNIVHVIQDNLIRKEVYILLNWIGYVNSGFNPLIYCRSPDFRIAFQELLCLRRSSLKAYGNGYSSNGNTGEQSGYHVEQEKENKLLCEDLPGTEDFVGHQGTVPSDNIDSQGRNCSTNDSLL
Sequence of KiSS-1 receptor (Homo sapiens) (Q969F8 whole entry, looked up): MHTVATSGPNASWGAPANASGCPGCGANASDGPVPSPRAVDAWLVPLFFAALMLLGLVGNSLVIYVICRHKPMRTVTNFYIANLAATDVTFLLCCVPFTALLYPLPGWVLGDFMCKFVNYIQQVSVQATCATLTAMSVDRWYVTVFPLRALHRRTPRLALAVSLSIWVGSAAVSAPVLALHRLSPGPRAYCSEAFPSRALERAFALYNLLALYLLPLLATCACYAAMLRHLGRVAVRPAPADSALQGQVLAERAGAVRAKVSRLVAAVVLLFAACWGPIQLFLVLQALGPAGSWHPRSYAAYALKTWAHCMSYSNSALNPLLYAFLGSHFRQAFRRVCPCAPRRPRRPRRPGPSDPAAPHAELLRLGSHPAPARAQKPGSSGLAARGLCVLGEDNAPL
Sequence of 5-hydroxytryptamine receptor 2A (Homo sapiens) (P28223 whole entry, looked up): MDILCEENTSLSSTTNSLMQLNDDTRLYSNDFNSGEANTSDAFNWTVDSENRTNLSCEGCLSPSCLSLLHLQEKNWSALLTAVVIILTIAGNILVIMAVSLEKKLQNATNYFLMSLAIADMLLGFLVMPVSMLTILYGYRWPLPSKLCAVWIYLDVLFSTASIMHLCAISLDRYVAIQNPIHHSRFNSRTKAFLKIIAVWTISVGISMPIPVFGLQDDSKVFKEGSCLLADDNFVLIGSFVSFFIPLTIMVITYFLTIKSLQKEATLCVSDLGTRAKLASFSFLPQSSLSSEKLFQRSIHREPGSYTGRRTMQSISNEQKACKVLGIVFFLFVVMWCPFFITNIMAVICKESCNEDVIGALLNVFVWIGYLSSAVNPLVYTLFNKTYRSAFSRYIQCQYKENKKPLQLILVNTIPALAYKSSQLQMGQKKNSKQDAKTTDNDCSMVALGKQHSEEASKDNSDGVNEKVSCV
Sequence of Gonadotropin-releasing hormone receptor (Homo sapiens) (P30968 whole entry, looked up): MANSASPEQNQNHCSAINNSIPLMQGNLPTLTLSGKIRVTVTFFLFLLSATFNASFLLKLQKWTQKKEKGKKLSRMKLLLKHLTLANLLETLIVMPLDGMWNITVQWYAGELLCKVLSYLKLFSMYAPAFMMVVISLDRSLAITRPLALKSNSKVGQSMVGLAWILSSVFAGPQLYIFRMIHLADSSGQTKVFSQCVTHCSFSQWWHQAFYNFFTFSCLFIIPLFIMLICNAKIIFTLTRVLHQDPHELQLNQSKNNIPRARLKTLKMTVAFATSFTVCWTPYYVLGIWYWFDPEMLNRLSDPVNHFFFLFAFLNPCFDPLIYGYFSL
Sequence of D(2) dopamine receptor (Homo sapiens) (P14416 whole entry, looked up): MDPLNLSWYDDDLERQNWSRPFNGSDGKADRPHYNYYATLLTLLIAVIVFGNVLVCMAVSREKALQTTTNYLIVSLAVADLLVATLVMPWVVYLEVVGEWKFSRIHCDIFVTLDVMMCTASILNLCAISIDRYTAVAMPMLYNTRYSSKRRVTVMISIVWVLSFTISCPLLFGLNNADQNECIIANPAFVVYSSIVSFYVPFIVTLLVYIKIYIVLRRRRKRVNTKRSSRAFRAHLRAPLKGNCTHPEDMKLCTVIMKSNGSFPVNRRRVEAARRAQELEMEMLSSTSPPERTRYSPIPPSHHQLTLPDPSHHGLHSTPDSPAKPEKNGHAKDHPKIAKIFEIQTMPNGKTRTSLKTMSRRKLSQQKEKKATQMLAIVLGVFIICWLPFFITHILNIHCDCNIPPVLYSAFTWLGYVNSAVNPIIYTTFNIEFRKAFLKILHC

CCc1cccc(CC)c1NC(=O)C(=O)O
inactive: [1] | [2] | [3] | [4] | [5] | [6] | [7] | [8] | [9] | [10] | [11] | [12] | [13] | [14] | [15] | [16] | [17] | [18] | [19]

CC1=NN(c2ccc(S(=O)(=O)O)cc2)C(=O)C1
inactive: [1] | [2] | [3] | [4] | [5] | [6] | [7] | [8] | [9] | [10] | [11] | [12] | [13] | [20] | [15] | [16] | [18]

CCC(N)(CO)CO
inactive: [1] | [2] | [3] | [4] | [5] | [6] | [7] | [8] | [9] | [10] | [11] | [12] | [13] | [20] | [15] | [16] | [17] | [18] | [19]

Cc1cc(C)cc(N)c1
inactive: [1] | [2] | [3] | [4] | [5] | [6] | [7] | [8] | [9] | [10] | [11] | [12] | [13] | [20] | [15] | [16] | [17] | [18] | [19]

C=CC(C)(CCC=C(C)C)OC=O (stereo not given)
inactive: [1] | [2] | [3] | [4] | [5] | [6] | [7] | [8] | [9] | [10] | [11] | [12] | [13] | [20] | [15] | [16] | [17] | [18] | [19]

CC(=O)O[C@H]1C[C@@H]2CC[C@@]1(C)C2(C)C
inactive: [1] | [2] | [3] | [4] | [5] | [6] | [7] | [8] | [9] | [10] | [11] | [12] | [13] | [20] | [15] | [16] | [18] | [19]

O=Cc1ccc(Cl)c(Cl)c1
inactive: [1] | [2] | [3] | [4] | [5] | [6] | [7] | [8] | [9] | [10] | [11] | [12] | [13] | [20] | [15] | [16] | [17] | [18] | [19]

Source: PubChem BioAssay (Tox21)
